Assay results reported in the supplement of paper PMC7724964.

T1: ARFGEF2 639-829 Sec7 (domain begin residue: 639, domain end residue: 829), Q9Y6D5
T1 chain: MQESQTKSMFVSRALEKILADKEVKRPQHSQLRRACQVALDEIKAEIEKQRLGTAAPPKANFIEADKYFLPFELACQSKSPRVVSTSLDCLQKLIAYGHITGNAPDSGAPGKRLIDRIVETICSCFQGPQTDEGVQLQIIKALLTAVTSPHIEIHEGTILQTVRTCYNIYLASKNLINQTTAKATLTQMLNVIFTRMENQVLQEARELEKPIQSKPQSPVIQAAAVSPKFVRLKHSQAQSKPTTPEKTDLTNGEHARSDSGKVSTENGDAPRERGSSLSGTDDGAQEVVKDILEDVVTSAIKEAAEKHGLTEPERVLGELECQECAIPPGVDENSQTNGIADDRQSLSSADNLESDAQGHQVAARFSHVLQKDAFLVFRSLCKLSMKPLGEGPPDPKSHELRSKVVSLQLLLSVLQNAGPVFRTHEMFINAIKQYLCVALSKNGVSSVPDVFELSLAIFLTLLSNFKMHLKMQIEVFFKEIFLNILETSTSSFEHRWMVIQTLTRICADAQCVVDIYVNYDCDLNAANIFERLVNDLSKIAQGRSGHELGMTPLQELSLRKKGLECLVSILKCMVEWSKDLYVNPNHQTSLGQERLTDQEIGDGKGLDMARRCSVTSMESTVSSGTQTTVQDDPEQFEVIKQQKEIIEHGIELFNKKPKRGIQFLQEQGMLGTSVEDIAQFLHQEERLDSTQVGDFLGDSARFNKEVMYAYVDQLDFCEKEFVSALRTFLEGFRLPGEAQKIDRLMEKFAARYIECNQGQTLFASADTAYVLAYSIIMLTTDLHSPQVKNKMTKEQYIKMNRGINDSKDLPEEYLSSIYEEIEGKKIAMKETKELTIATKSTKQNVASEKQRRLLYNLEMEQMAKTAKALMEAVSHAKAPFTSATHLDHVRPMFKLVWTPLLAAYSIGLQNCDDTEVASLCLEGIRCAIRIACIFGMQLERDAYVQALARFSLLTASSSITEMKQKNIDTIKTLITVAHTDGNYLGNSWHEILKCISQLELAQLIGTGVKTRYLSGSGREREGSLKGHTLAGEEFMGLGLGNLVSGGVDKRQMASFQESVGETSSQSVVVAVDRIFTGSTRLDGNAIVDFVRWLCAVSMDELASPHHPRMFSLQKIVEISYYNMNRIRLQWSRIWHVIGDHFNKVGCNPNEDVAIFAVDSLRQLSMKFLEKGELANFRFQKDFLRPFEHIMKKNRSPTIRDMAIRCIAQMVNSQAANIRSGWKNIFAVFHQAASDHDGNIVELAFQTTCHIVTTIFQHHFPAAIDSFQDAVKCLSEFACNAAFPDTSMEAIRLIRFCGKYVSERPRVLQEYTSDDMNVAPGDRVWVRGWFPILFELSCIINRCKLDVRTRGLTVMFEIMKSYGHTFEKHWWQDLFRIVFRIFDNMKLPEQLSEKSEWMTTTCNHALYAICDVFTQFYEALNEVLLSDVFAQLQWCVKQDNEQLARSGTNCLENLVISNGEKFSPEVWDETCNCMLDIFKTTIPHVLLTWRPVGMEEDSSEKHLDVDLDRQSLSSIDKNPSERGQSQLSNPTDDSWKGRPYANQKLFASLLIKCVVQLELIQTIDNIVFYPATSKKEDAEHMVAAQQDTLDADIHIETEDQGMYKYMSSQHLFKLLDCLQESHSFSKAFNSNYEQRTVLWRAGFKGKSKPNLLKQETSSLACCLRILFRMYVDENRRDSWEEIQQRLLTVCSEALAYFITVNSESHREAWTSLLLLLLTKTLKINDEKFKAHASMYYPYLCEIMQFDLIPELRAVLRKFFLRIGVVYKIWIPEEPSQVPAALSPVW

T2: CAPN2 513-700 EF-hand_8 (domain begin residue: 513, domain end residue: 700), P17655
T2 chain: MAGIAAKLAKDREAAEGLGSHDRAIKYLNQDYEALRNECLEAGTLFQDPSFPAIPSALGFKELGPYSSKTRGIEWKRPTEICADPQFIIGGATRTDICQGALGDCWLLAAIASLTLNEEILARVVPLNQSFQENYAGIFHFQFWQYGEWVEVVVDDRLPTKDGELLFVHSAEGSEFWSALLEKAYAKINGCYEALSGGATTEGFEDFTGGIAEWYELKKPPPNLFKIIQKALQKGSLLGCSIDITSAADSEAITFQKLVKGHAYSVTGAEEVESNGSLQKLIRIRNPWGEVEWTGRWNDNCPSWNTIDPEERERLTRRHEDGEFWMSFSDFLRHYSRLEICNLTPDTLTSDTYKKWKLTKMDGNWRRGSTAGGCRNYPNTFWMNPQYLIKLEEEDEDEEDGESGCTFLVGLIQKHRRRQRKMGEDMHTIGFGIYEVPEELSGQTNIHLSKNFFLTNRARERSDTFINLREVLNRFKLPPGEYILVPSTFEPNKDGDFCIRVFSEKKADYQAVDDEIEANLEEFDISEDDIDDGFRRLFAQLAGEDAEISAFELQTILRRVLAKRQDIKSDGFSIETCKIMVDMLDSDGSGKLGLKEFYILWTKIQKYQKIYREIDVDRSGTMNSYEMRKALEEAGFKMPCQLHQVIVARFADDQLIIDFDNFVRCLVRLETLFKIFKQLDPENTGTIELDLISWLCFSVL

T3: ALDOA 1-364 Glycolytic (domain begin residue: 1, domain end residue: 364), P04075
T3 chain: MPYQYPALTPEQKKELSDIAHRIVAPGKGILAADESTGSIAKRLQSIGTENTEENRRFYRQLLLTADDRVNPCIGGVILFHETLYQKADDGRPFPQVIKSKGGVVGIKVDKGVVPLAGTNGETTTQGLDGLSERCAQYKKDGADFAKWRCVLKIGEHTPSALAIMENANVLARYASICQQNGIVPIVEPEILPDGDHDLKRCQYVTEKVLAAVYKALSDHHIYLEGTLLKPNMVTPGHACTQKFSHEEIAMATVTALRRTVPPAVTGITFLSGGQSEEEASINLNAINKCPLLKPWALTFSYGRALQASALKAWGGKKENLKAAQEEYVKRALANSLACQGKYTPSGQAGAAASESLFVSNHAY

T4: BTN1A1 285-479 SPRY (domain begin residue: 285, domain end residue: 479), Q13410
T4 chain: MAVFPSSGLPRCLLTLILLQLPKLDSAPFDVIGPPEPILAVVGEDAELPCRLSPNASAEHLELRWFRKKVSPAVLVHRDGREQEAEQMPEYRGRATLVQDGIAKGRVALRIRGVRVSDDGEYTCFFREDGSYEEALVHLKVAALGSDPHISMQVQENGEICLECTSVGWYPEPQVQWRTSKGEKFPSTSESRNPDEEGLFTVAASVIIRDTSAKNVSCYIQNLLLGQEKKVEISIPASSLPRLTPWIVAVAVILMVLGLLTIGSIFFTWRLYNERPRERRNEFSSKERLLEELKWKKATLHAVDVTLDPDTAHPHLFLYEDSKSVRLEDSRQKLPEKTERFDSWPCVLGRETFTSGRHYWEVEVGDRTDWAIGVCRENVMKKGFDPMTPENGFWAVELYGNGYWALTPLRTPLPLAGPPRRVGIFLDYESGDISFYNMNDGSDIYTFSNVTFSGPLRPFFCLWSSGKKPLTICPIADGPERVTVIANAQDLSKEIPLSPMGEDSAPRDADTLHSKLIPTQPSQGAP

T5: ARID4A 568-634 Tudor-knot (domain begin residue: 568, domain end residue: 634), P29374
T5 chain: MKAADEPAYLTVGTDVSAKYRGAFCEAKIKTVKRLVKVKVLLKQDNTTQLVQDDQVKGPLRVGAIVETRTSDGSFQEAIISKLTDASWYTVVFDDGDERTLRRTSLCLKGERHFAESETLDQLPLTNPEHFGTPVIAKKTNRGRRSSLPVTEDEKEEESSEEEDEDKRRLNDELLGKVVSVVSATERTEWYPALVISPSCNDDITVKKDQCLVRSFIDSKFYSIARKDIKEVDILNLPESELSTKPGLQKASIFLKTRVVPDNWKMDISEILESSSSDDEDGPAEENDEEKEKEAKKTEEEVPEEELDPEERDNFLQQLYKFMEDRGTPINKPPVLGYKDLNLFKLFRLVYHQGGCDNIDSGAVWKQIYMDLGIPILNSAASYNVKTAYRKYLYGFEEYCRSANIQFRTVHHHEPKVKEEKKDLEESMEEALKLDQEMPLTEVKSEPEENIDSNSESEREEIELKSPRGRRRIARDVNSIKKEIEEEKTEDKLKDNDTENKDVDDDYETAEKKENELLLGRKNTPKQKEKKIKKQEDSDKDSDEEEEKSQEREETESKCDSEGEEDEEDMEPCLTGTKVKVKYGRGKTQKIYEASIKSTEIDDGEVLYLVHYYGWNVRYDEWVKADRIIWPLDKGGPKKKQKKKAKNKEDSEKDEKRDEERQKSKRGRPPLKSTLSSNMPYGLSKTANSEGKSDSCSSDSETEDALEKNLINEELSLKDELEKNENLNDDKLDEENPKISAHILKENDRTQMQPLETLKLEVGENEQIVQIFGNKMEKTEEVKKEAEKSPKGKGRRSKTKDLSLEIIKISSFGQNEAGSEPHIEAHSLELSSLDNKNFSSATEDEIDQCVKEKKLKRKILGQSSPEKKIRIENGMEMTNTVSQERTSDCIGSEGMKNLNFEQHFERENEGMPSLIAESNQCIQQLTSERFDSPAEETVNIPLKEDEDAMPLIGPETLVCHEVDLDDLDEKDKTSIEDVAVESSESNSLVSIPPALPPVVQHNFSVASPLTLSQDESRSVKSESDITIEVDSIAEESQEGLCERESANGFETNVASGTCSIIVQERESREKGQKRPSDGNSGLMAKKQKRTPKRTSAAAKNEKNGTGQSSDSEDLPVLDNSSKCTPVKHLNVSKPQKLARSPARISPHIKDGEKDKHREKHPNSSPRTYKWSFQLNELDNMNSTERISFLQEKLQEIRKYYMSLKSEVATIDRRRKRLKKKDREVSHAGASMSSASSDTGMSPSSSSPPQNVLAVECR


Molecular target: T1, ARFGEF2 639-829 Sec7 (domain begin …
Assay: phage ELISA signal ratio (GST-PRM binding over GST background); higher = stronger binding of peptide-phage to the PRM
Method: (§1)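 Phage-displayed random hexadecapeptides (Cys-free, flanked by invariant Gly linkers, fused to the M13 P8 major coat protein) were selected over 5 rounds against GST-fused human PRM domains. Individual clones from rounds 4-5 were tested by phage ELISA, and positive clones binding the target but not GST were sequenced. Values are the ELISA signal ratio of target over background (GST); the background signal is given separately.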

Going from LTREHVQWDGVMHWIM to NEGERLWAVLKLWHEE, the “phage ELISA signal ratio” value rises from 16.4 to 18.6.

molecular target: CBX3 109-173 Chromo_shadow (domain begin residue: 109, domain end residue: 173), Q13185; assay: as above
Sequence (Q13185 whole entry): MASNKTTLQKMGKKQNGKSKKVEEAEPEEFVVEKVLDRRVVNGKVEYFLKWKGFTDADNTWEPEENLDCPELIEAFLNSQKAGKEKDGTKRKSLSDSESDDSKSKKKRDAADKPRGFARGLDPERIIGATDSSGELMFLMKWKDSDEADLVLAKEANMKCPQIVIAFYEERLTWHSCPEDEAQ
Method: as §1

In the case of NWLFLDPDYYNVHWPS, the “phage ELISA signal ratio” value is reported as 3.29.

Molecular target: T2, CAPN2 513-700 EF-hand_8 (domain begin …
Assay: as above
Method: as §1

Going from WDAFVNDFMHEWSTFK to VTVPPWLMEMIMELMQ, the “phage ELISA signal ratio” value falls from 26.5 to 5.99.

Molecular target: T3, ALDOA 1-364 Glycolytic (domain begin …
Assay: as above
Method: as §1

Compared with VQWQERYTDYTFENVT, WVQDTWGEGWSYTVQE is lower in “phage ELISA signal ratio” value: 24.7 for the first, 20.2 for the second.

Molecular target: T4, BTN1A1 285-479 SPRY (domain begin …
Assay: as above
Method: as §1

Compared with GGIDWQGVYMKHFEMT, DWQYTYMPDMIPDWVM is higher in “phage ELISA signal ratio” value: 20.6 for the first, 20.7 for the second.

Molecular target: T5, ARID4A 568-634 Tudor-knot (domain begin …
Assay: as above
Method: as §1

In the case of YYWDTILVDNPEWHQL, the “phage ELISA signal ratio” value is reported as 4.22.
